Assay outcomes (PubChem)
The list is not random: actives were taken first. Their share in the collection is about 4.2%.
12-LOX inh = Primary qHTS assay for inhibitors of human arachidonate 12S-lipoxygenase (ALOX12): Round 2; hit rate 1.1% among 580,000; Polyunsaturated fatty acid lipoxygenase ALOX12 (Homo sapiens), P18054; Potency, µM (top dose mostly 108 µM), for the others: top-dose activity change, negative = inhibition, most hits filed as inhibitors; purified 12hLO, xylenol orange hydroperoxide absorbance
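Purified human 12hLO (150 nM final) in 25 mM Hepes, 0.01% Triton X-100, pH 7.0 was preincubated 15 min at room temperature with compound. Then 40 uM arachidonic acid was added, 30 min. Hydroperoxide was read by Fe-XO absorbance ratio 573/405 nm.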
Sfp PPTase inh = qHTS Assay for Inhibitors of Bacillus subtilis Sfp phosphopantetheinyl transferase (PPTase) | 4'-phosphopantetheinyl transferase ffp (Bacillus subtilis), Q9F4F7 | Biochemical Sfp PPTase activity, qHTS | Potency, µM, inactives show largest response in the series, negative = inhibition, hits mostly inhibitors | hit rate 3.5% among 310,000 | AID 1490, 2009;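 note: the enzyme is Sfp with the accession as filed and its product quenches rhodamine fluorescence; 0% = enzyme reaction without inhibitor and -100% = no enzyme wells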
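Buffer: 50 mM Hepes-Na pH 7.6, 10 mM MgCl2, 0.01% Nonidet P-40, 0.01% BSA. Enzyme 15 nM, pre-exposed to compound 15 min; substrates then added and fluorescence change tracked over 30 min.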
VDR inhibitor = Inhibitors of the vitamin D receptor (VDR): qHTS; hit rate 0.93% among 400,000; VDR-SRC2-3 peptide fluorescence polarization, 2 h; Potency, µM, inactives show max response, negative = inhibition, usual class: inhibitors; Vitamin D3 receptor (Homo sapiens), P11473
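Measured by FP: displacement of SRC2-3 coactivator peptide from VDR by library compounds, following a two-hour ambient incubation.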
PLK1 PBD block = qHTS for Inhibitors of PLK1-PDB (polo-like kinase 1 - polo-box domain): Primary Screen. Serine/threonine-protein kinase PLK1 (Homo sapiens), P53350. Plk1 PBD binding of FITC phosphopeptide, fluorescence polarization. Potency, µM, without a hit: max response, negative = inhibition, usual class: inhibitors. hit rate 2.8% among 360,000. AID 720504, 2013; note: series mostly up to about 57 µM; nearly all actives have a fitted effect of over 65% in size
Target sequence (P53350 whole entry, looked up, the tested form may be a part): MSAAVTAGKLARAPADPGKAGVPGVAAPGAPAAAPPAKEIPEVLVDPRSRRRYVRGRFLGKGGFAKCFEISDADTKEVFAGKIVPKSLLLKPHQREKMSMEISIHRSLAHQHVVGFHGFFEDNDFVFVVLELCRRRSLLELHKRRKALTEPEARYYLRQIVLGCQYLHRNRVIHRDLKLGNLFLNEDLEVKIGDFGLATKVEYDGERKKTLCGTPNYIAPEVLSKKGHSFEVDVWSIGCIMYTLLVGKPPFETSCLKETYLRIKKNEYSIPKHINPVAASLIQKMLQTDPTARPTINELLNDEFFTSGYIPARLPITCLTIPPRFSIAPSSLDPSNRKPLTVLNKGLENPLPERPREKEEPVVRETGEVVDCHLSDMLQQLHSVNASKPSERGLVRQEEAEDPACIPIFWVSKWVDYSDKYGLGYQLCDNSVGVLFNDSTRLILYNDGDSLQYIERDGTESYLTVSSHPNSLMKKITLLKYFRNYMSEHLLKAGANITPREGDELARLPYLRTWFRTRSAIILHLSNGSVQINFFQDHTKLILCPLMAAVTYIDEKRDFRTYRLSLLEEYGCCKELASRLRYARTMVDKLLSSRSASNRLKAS
* hit, by the source's call; i = inactive; ? = inconclusive; . = no result shown; ! = not confirmed by another sample; [ ] = another dose, or the depositor's remark. Calls come from the whole dose curve; as a rule, active = well fitted curve in the direction sought with a large enough effect; inconclusive = small, poorly fitted or top-dose-only effect, or another doubt; inactive = no such curve, though single readings can be large; an effect the other way counts as inactive or inconclusive. Unless noted, % is set by controls: 0 for no effect and ±100 for the full control effect; potency is the fitted concentration of half-maximal effect.

SMILES	12-LOX inh	Sfp PPTase inh	VDR inhibitor	PLK1 PBD block
CNC(=O)Oc1cccc2ccccc12	?	1%	14µM*!	-13%
CCCCC/C=C\C/C=C\C/C=C\C/C=C\CCCC(=O)NCCCC(=O)O	?	?	28µM*	.
O=C(Cc1ccccc1)OCCN1CCCCC1	?	18%	21%	-1%
Cc1ccc(CN2CC[C@H]3CC[C@@H](C2)N3)s1	47%	.	.	.
FC(F)(F)CN1C2CCC1CN(c1nccs1)C2	3%[12.5 µM]	.	.	.
CCCCC/C=C\C/C=C\C/C=C\C/C=C\CCCC(=O)OCCN	.	63µM*	?	.
CC(=O)NC[C@H]1C[C@@H]2CCN1C[C@@H]2c1cc(-c2ccccc2)nc(C)n1	16%[176 µM]	.	.	.
CCOc1cc(-c2ccc(N)c(OCC)c2)ccc1N	123%	-27%	-30%	3.4µM*
O=C(NC[C@H]1C[C@@H]2CCN1C[C@@H]2CN1CCOCC1)c1ccc(C(F)(F)F)cc1	66%[176 µM]	.	.	.
Cc1ccc(C(=O)N[C@@H](C)CN2C3=NC[C@H](Cc4ccccc4)N3C[C@H]2Cc2ccc(O)cc2)cc1Br	.	56µM*	-6%	-14%
COc1ccc(NC(=O)N2CCC3(CC2)OCCO3)cc1	-2%	13%	-22%	27µM*
COc1cc(C=C2C(=O)NC(=O)NC2=O)ccc1OS(=O)(=O)c1ccccc1[N+](=O)[O-]	?	50µM*	45µM*	2.7µM*
Cc1nn(-c2ccccc2)c(Cl)c1C1C(C#N)=C(N)Oc2c1c(=O)oc1ccccc21 (configuration not stated)	33%	11%	-8%	0%
O=C(Nc1ccc(Cl)cc1)O/N=C(\c1ccccc1)c1ccccn1	4%	40µM*	6%	?
COc1cc(CN2CCNCC2)cc(OC)c1OC	6.3µM*	4%	-16%	-18%
CCC1CN2CCC1CC2C(Oc1cc2ccccc2c2ccccc12)c1ccnc2ccc(O)cc12 (configuration not stated)	.	-20%	.	.
CCCCC/C=C\C/C=C\C/C=C\C/C=C\CCCC(=O)NCCO	.	45µM*!	71µM*!	.
O=c1c2ccccc2nc(/C=C/c2ccccc2F)n1-c1ccccc1O	11µM*	-9%	-7%	-8%
O=C1NC(=O)N(c2cccc(F)c2)C(=O)/C1=C/c1ccc(N2CCOCC2)cc1	?	32µM*	-27%	12µM*
CCON=O	.	-2%	0%	.
OCC1OC(n2cnc3cc(Cl)c(Cl)cc32)C(O)C1O (configuration not stated)	7%	10%	14%	-9%
O=C1OC(c2ccc(O)c(S(=O)(=O)O)c2)(c2ccc(O)c(S(=O)(=O)O)c2)c2c(Br)c(Br)c(Br)c(Br)c21	.	19%	35µM*	.
CN1CCN(c2ccc3c(c2)S(=O)(=O)c2ccccc2C3=O)CC1	-2%	.	-7%	-2%
CN1/C(=C\C=C\C2=[N+](C)c3ccc4ccccc4c3C2(C)C)C(C)(C)c2ccccc21	.	16µM*	.	.
NC(=O)c1cn(C2OC(CO)C(O)C2O)c2ncnc(N)c12 (configuration not stated)	18µM*!	6%	0%	1%
SMILES	12-LOX inh	Sfp PPTase inh	VDR inhibitor	PLK1 PBD block
COc1cc(/C=C2\C(=O)NC(=O)N(c3ccccc3)C2=O)cc(OC)c1O	?	22µM*	3%	?
O=C1NC(=O)C(=Cc2ccc(-c3ccc(Cl)cc3)o2)C(=O)N1	.	20µM*	?	0.67µM*
CNC1Cc2ccccc2C1	-21%	.	.	.
Cc1ccccc1-n1c(/C=C/c2ccc(N(C)C)cc2)nc2ccccc2c1=O	-8%	.	-18%	.
c1ccc(N=Nc2ccccc2)cc1	.	9%	4%	.
CN(C)c1ccc(/C=C2\C(=O)NC(=O)N(Cc3ccc(F)cc3)C2=O)cc1	-30%	-18%	-14%	1.2µM*
O=C1C2CCCC1C(N1CCCCC1)CC2 (configuration not stated)	-9%	4%	-6%	-2%
CC(C)OC1CCCC(O)C1CC(=O)O (configuration not stated)	2%	3%	1%	-1%
O=C1Nc2ccccc2C12CCN(Cc1ccccc1)CC2	-28%[6.33 µM]	.	.	.
CCN1CCCCC12Cc1ccccc1CN(C(=O)Cc1ccccc1)C2 (configuration not stated)	6.3µM*	.	.	.
Cc1c2cnn(CC(=O)N3CCC4(CC3)OCCO4)c(=O)c2c(C)n1Cc1ccccc1Cl	14%	-9%	-2%	-10%
COP(=O)(Cc1ccc(C#N)o1)OC	46%	18%	-5%	4%
Clc1ccc(CN2CCNCC2)cc1	-38%	18%	-10%	-8%
C=C(C)[C@H]1CN[C@H](C(=O)O)[C@@H]1CC(=O)O	?	?	11%	.
O=C1NC(=O)N(c2ccc3c(c2)OCO3)C(=O)/C1=C/c1cccs1	?	11µM*	79µM*	2.1µM*
Cn1nc(-c2ccc(F)cc2)cc1[C@H]1CN2CC[C@H]1C[C@@H]2CNC(=O)NCc1ccccc1	14%	.	.	.
CN1CCN(c2ccc(F)cc2N)CC1	0%	13%	7%	-3%
COC(=O)c1ccc(C(c2c(C)[nH][nH]c2=O)c2c(C)[nH][nH]c2=O)cc1	113%	-13%	?	21µM*
O=C(O)Cn1cc(C=C2C(=O)NC(=O)NC2=O)c2ccccc21	-28%	4%	-7%	?
Cc1ccc(/C=C2/C(=O)NC(=O)N(CCc3ccc(F)cc3)C2=O)s1	?	7%	?	0.95µM*
Cc1[nH]c2ccc(F)cc2c1CC(=O)N1CCN(CC(=O)N2CCCC2)CC1	6%	.	.	.
CC1=CC(C)CC(C)OC(=O)CC(c2ccc(O)cc2)NC(=O)C(Cc2c(Br)[nH]c3ccccc23)N(C)C(=O)C(C)NC(=O)C(C)C1 (configuration not stated)	7%	.	-20%	-2%
CN1CC[C@@]2(C)c3cc(O)ccc3N(C)[C@@H]12	-24%	-5%	?	5.3µM*
CCOC(=O)[C@]12Cc3cc(C)ccc3[C@H]1N(CCC(=O)OC)C(=O)c1ccccc12	?	.	.	8.4µM*
O=[N+]([O-])/C=C/c1ccc2c(c1)OCO2	.	.	7.1µM*	.
CN(Cc1ccccc1)C(=O)CN1CCCC1=O	0%	14%	10%	-4%
CCOc1cc(C)cc2oc(=O)c3c(c12)CCCC3	.	17%	-8%	0%
CN(Cc1ccccc1)C(=O)c1ccc(NC(=O)C2CCN(C(=O)OC(C)(C)C)CC2)cc1	-10%	.	-3%	30µM*
CN(C)CCSC1c2ccccc2CSc2ccccc21 (configuration not stated)	-1%	.	-29%	?
COc1ccc(-n2nc(C(=O)NCC(=O)N3CCC4(CC3)OCCO4)c3ccccc3c2=O)cc1OC	1%	19%	22%	3%
